The results in this text go back to PubChem BioAssay (Tox21).

Test [1] is described as follows: qHTS assay to identify aromatase inhibitors - cell viability counter screen (AID 743084).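 Also: cells stimulated with testosterone during compound exposure; nearly all actives have a fitted effect of over 55% in size.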 On the technique in general: Quantitative high-throughput screening tests each substance at several concentrations.
Test [2] concerns the target Aryl hydrocarbon receptor (Homo sapiens) (UniProt P35869). Briefly: qHTS assay to identify small molecule that activate the aryl hydrocarbon receptor (AhR) signaling pathway (AID 743085). Also: nearly all actives have a fitted effect of over 15% in size. Also: potency is read from the fitted curve at half-maximal effect.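 As to activation: HG2L7.5c1 human HepG2 liver cells with stably integrated DRE-driven firefly reporter; series mostly up to about 70 µM.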 The procedure, abridged:
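A multiplexed format paired cell viability (CellTiter-Fluor fluorescence) with AhR-dependent luciferase output (ONE-Glo luminescence) in the same wells of HepG2 DRE-luc cells after 24 h compound exposure at 37C.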

For test [3], the target named is Peroxisome proliferator-activated receptor gamma (Homo sapiens) (UniProt P37231). The experiment in a line: qHTS assay to identify small molecule agonists of the peroxisome proliferator-activated receptor gamma (PPARg) signaling pathway (AID 743094; active = well fitted activation curve with a large enough effect in the signal ratio in the repeat runs, not every such curve was filed as active; the % refers to the signal ratio). The gist of the method:
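HEK293H PPARg-bla cells, 5 h settle at 37C/5% CO2; compound (DMSO) 17 h, 37C; B/G FRET substrate 1 h RT; fluorescence intensity read-out. qHTS format.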

The target is the same in test [4]. The experiment in a line: qHTS assay to identify small molecule antagonists of the peroxisome proliferator-activated receptor gamma (PPARg) signaling pathway (AID 743191; calls by dose curve; also: nearly all actives have a fitted effect of over 30% in size; also: potency is read from the fitted curve at half-maximal effect). The procedure, abridged: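 GeneBLAzer PPARg UAS-bla HEK293H cells, 5 h post-plating, exposed to compounds 17 h at 37C. LiveBLAzer B/G FRET substrate added for 1 h at room temperature; beta-lactamase reporter read by fluorescence intensity.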

The nature of test [5]: qHTS assay to identify small molecule antagonists of the peroxisome proliferator-activated receptor gamma (PPARg) signaling pathway - cell viability counter screen (AID 743194). Also: nearly all actives have a fitted effect of over 55% in size. The following applies: Potency: co-treated with 50 nM rosiglitazone unless noted. The procedure, abridged:
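Cytotoxicity counter screen in PPARg-bla HEK293H cells, same wells as reporter assay. Compounds plus 50 nM rosiglitazone (final) for 17 h at 37 C, then viability read by CellTiter-Glo luminescence.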

Test [6] is described as follows: qHTS assay for small molecule agonists of the antioxidant response element (ARE) signaling pathway (AID 743202; active = well fitted activation curve with a large enough effect in the signal ratio in the repeat runs, not every such curve was filed as active; the % refers to the signal ratio; also: potency is read from the fitted curve at half-maximal effect). The gist of the method:
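HepG2 ARE-bla cells; 16 h treatment at 37 C; FRET-based beta-lactamase fluorescence read after 2 h substrate incubation at room temperature.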

The nature of test [7]: qHTS assay for small molecule agonists of the antioxidant response element (ARE) signaling pathway - cell viability counter screen (AID 743203; calls by dose curve; also: nearly all actives have a fitted effect of over 55% in size). The gist of the method:
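Luminescence read-out (CellTiter-Glo, 30 min at room temperature) measured cell viability in the same wells as the ARE beta-lactamase reporter. HepG2 ARE-bla cells were treated with compounds for 16 hrs at 37C/5% CO2.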

A short description of test [8]: qHTS assay for small molecule activators of the heat shock response signaling pathway - cell viability counter screen (AID 743209). Also: nearly all actives have a fitted effect of over 50% in size. The procedure, abridged: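 HSE-bla HeLa; 1500 cells/well; overnight 37 C, 5% CO2; compound 5 h 37 C; LiveBLAzer B/G substrate 2.5 h RT; CellTiter-Glo 30 min RT; luminescence.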
The nature of test [9]: qHTS assay for small molecule activators of the heat shock response signaling pathway (AID 743210; active = well fitted activation curve with a large enough effect in the signal ratio in the repeat runs, with a control signal flat, not every such curve was filed as active; the % refers to the signal ratio;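 also: HeLa cells with beta-lactamase reporter driven by heat shock elements; series mostly up to about 63 µM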). The procedure, abridged: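 Following overnight attachment, HSE-bla HeLa cells received test compounds for 5 h at 37 C; beta-lactamase activity was then detected via FRET substrate fluorescence.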
Test [10] can be described thus: qHTS assay to identify small molecule agonists of the peroxisome proliferator-activated receptor delta (PPARd) signaling pathway - cell viability counter screen (AID 743211). Also: nearly all actives have a fitted effect of over 55% in size. The gist of the method: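 Tox21 library compounds, delivered in DMSO, were incubated 17 h with PPARd-bla HEK293H cells; cytotoxicity was taken from CellTiter-Glo luminescence read 30 min after reagent addition.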

Test [11] concerns the target Peroxisome proliferator-activated receptor delta (Homo sapiens) (UniProt Q03181). The experiment in a line: qHTS assay to identify small molecule agonists of the peroxisome proliferator-activated receptor delta (PPARd) signaling pathway (AID 743212; calls by dose curve). The gist of the method:
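Tox21 library screened in GeneBLAzer PPARd UAS-bla HEK293H cells. After compound treatment at 37 C, a FRET-based beta-lactamase substrate was applied for 2 h and fluorescence recorded.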

Test [12] can be described thus: qHTS assay to identify small molecule antagonists of the peroxisome proliferator-activated receptor delta (PPARd) signaling pathway - cell viability counter screen (AID 743213). Also: nearly all actives have a fitted effect of over 50% in size. The gist of the method:
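HEK293H cells with the PPARd UAS-bla reporter, co-treated 17 h at 37 C with compounds and L165041 (300 nM final), were lysed with CellTiter-Glo. Luminescence indicated viable cell content.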

Test [13] has as its target Peroxisome proliferator-activated receptor delta (Homo sapiens) (UniProt Q03181). The experiment in a line: qHTS assay to identify small molecule antagonists of the peroxisome proliferator-activated receptor delta (PPARd) signaling pathway (AID 743215; active = well fitted inhibition curve with a large enough effect in the signal ratio in the repeat runs, not every such curve was filed as active; the % refers to the signal ratio;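 also: cells stimulated with agonist L165041 at 300 nM final during compound exposure; series mostly up to about 62 µM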). The gist of the method: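 HEK293H GeneBLAzer PPARd UAS-bla reporter cells; cpd + L165041 300 nM final, 17 h 37 C; LiveBLAzer B/G FRET substrate 2 h RT; fluorescence intensity read-out. Antagonist mode.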

The nature of test [14]: qHTS assay to identify small molecule agonists of the farnesoid-X-receptor (FXR) signaling pathway - cell viability counter screen (AID 743218). Also: nearly all actives have a fitted effect of over 45% in size. The procedure, abridged:
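Luminescence from CellTiter-Glo, read after 30 min at RT, reports viability of GeneBLAzer FXR-UAS-bla HEK 293T cells treated 16 h with compounds in the wells used for the beta-lactamase reporter.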

Test [15] can be described thus: qHTS assay to identify small molecule antagonists of the farnesoid-X-receptor (FXR) signaling pathway - cell viability counter screen (AID 743221; active = well fitted cell-killing curve with a large enough effect in the repeat runs, not every such curve was filed as active; also: nearly all actives have a fitted effect of over 50% in size). The gist of the method: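 Cytotoxicity is taken from ATP luminescence (CellTiter-Glo, 30 min, room temperature) in FXR-bla HEK 293T cells previously incubated 16 h at 37 C with compound and chenodeoxycholic acid at 50 uM final.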

The target in test [16] is Vitamin D3 receptor (Homo sapiens) (UniProt P11473). The experiment in a line: qHTS assay to identify small molecule agonists of the vitamin D receptor (VDR) signaling pathway (AID 743222; calls by dose curve). The gist of the method: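 Beta-lactamase reporter readout (LiveBLAzer B/G FRET, 2 h RT) in VDR-bla cells after 16 h compound treatment at 37C, 5% CO2; cells pre-incubated 4 h before pin transfer of DMSO solutions.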

The target is the same in test [17]. Briefly: qHTS assay to identify small molecule antagonists of the vitamin D receptor (VDR) signaling pathway (AID 743223; active = well fitted inhibition curve with a large enough effect in the signal ratio in the repeat runs, not every such curve was filed as active; the % refers to the signal ratio). The gist of the method:
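Quantitative HTS in VDR-bla reporter cells stimulated with 1alpha,25-dihydroxyvitamin D3, 3 nM final. Compound exposure 16 h, 37C, 5% CO2. Read-out: beta-lactamase FRET substrate fluorescence, 2 h RT.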

Test [18] is described as follows: qHTS assay to identify small molecule that activate the aryl hydrocarbon receptor (AhR) signaling pathway - cell viability counter screen (AID 743086).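 Also: HepG2 liver cells carrying the AhR DRE luciferase reporter; series mostly up to about 70 µM; nearly all actives have a fitted effect of over 45% in size.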 The procedure, abridged:
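HepG2-AhR-luc (HG2L7.5c1) cells, 4000/well, treated 24 h at 37 C with compound; viability measured as CellTiter-Fluor fluorescence after 30 min in the same wells as the luciferase read.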

Test [19] deals with Bile acid receptor (Homo sapiens) (UniProt Q96RI1). Briefly: qHTS assay to identify small molecule antagonists of the farnesoid-X-receptor (FXR) signaling pathway (AID 743217; active = well fitted inhibition curve with a large enough effect in the signal ratio in the repeat runs, not every such curve was filed as active; the % refers to the signal ratio). The procedure, abridged: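 Read-out: beta-lactamase FRET fluorescence (LiveBLAzer B/G substrate, 2 h, room temperature) in GeneBLAzer FXR-UAS-bla HEK 293T cells. Compounds were co-dosed with 50 uM chenodeoxycholic acid (final) and incubated 16 h at 37 °C.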

For test [20] the target is unchanged. The experiment in a line: qHTS assay to identify small molecule agonists of the farnesoid-X-receptor (FXR) signaling pathway (AID 743220; active = well fitted activation curve with a large enough effect in the signal ratio in the repeat runs, not every such curve was filed as active; the % refers to the signal ratio). The gist of the method: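 FXR-UAS-bla HEK 293T cells carrying a UAS-driven beta-lactamase reporter were plated for 5 h at 37C/5% CO2, then exposed to DMSO-dissolved Tox21 10K compounds for 16 h at 37C. A LiveBLAzer B/G FRET substrate was loaded for 2 h at room temperature before fluorescence reading.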

Each structure is given as a SMILES string. Several values for one entry are separate records, joined by “and”; a condition that tells them apart may be missing. Equal values may be shown once. Inconclusive results are not listed. Some compounds were tested as several samples or in several runs, with calls that do not always agree. Activity calls are given as the source filed them. Unless noted, calls follow the shape of the dose curve; as a rule, active = well fitted curve in the direction sought with a large enough effect in the repeat runs; inconclusive = weak or mixed curves; inactive = no such curve, though single readings can be large; an effect the other way counts as inactive or inconclusive.

Aryl hydrocarbon receptor (Homo sapiens), sequence (P35869 whole entry, looked up): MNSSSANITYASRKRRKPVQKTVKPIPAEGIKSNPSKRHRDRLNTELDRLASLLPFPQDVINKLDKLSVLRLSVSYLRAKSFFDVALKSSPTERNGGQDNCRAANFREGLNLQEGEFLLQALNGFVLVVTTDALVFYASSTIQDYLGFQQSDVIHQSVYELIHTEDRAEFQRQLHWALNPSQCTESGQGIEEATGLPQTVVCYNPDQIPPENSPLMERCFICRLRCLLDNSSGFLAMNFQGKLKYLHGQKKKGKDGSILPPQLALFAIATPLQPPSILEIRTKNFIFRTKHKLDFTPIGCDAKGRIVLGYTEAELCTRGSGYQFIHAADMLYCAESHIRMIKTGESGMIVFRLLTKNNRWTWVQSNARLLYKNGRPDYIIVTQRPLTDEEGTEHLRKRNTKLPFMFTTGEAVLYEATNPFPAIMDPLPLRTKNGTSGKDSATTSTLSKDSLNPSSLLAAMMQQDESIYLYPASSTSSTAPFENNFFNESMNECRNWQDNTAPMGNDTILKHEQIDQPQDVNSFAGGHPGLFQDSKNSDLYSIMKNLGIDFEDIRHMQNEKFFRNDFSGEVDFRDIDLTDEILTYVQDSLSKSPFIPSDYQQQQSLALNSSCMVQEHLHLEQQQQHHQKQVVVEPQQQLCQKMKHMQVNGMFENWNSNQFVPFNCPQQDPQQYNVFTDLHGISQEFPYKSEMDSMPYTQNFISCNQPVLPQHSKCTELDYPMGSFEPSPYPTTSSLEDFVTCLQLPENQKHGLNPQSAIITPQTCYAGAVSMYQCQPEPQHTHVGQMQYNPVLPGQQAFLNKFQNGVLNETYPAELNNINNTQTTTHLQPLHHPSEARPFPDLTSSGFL
Vitamin D3 receptor (Homo sapiens), sequence (P11473 whole entry, looked up): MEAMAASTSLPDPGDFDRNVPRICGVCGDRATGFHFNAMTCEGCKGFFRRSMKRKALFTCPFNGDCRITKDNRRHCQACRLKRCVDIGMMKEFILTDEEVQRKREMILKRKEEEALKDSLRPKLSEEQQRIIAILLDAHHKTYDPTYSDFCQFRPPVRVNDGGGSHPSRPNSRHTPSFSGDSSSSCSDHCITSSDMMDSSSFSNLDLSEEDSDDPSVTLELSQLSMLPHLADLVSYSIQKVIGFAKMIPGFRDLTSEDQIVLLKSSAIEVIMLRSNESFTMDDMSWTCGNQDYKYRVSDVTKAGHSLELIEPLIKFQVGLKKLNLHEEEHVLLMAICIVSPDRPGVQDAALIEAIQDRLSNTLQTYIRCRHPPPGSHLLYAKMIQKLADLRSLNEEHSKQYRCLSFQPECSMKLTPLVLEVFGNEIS
Peroxisome proliferator-activated receptor delta (Homo sapiens), sequence (Q03181 whole entry, looked up): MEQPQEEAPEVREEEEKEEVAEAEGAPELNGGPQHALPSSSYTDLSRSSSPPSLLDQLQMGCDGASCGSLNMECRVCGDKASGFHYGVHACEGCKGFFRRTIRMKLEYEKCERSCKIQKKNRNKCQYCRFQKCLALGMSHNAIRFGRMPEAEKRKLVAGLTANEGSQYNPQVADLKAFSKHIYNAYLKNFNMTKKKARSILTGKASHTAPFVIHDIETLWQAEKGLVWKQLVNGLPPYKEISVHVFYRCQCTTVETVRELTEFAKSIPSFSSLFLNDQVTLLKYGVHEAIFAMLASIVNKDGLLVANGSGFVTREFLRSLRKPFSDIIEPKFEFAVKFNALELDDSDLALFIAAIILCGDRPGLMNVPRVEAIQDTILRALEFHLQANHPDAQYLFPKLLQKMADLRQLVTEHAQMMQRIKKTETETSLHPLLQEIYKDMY
Peroxisome proliferator-activated receptor gamma (Homo sapiens), sequence (P37231 whole entry, looked up): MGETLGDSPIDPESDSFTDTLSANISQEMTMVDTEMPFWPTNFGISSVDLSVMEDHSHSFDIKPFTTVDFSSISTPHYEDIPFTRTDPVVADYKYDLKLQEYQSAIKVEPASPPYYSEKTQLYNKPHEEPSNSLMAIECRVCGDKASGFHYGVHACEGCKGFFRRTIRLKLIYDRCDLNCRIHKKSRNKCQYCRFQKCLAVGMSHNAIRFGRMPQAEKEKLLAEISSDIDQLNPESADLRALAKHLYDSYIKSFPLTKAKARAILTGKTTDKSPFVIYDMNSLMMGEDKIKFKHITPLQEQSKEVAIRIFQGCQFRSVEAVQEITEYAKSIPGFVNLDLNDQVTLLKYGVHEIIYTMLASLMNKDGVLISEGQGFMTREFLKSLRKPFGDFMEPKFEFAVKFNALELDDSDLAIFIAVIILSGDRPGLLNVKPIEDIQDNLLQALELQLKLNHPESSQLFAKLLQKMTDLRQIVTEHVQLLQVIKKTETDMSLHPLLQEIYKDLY
Bile acid receptor (Homo sapiens), sequence (Q96RI1 whole entry, looked up): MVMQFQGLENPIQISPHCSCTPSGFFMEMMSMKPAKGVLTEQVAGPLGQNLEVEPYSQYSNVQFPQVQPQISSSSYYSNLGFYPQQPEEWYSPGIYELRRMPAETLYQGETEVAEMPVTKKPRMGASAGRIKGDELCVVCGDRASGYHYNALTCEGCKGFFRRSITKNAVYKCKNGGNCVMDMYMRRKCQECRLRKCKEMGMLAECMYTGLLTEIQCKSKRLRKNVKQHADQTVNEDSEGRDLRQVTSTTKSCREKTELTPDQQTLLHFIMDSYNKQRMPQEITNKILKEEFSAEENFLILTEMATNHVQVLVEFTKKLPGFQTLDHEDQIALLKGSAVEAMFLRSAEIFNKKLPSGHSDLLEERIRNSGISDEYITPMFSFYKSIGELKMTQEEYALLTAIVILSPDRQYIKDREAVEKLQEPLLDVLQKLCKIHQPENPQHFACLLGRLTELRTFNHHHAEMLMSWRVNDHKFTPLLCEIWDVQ

Consider `Nc1ccc(Cl)cc1`, for which the Potency result in test [1], in [5], in test [6], in [7], in [8] and in [10] was “inactive” each time. The Potency entry in test [12], in [14] and in [15] was “inactive” in each case. For the same compound, the Potency is 24.3 µM (active) and 30.6 µM (active) and 24.8 µM (active) in test [2]; 0.0871 µM (active) in test [4]. In addition, the result in [3], in test [9], in [11] and in test [13] was inactive.
Regarding `Nc1ccc(-c2ccc(N)cc2)cc1`, the Potency entry in test [1], in [4], in [5], in [6], in test [7] and in [8] was “inactive” in each case. Further, the Potency entry in test [10], in test [12], in test [14], in [15] and in test [17] was “inactive” each time. Further, the Potency in [2] was 9.58 µM (active) and inactive and 61.1 µM (active). For the same compound, the compound was called inactive in test [3], in test [9] and in test [16].
For `CN(C)[C@@H]1C(=O)C(C(N)=O)=C(O)[C@@]2(O)C(=O)C3=C(O)c4c(O)cccc4[C@@](C)(O)[C@H]3[C@H](O)[C@@H]12`, the Potency result in test [1], in [2], in test [18], in test [4], in [6] and in test [7] was “inactive” each time. The Potency result in [8], in test [10], in test [12], in test [14] and in test [15] was “inactive” in each case. Also, in [3], the compound was called inactive.
`Cc1cc(Cl)ccc1OCC(=O)O`: the Potency entry in test [1], in [2], in test [4], in [6], in test [7] and in [8] was “inactive” throughout. In addition, the Potency result in test [10], in [12], in [14], in [15] and in [17] was “inactive” throughout. The compound was classed as inactive in test [3], in test [9] and in [16].
As to `CC(Cl)(Cl)C(=O)O`, the Potency entry in test [1], in [2], in test [4], in test [6], in test [7] and in [8] was “inactive” in each case. In addition, the Potency entry in test [10], in test [12], in [14], in test [15] and in [17] was “inactive” each time. For the same compound, the result in [3], in test [9], in test [11], in test [13] and in test [16] was inactive.
Turning to `Oc1ccccc1-c1ccccc1`, the Potency result in test [1], in test [4], in [5], in test [7], in test [8] and in test [10] was “inactive” in each case. Further, the Potency entry in [12], in test [14], in [15] and in test [17] was “inactive” each time. Moreover, the Potency entry in test [2] is “inactive and 24.9 µM (active)”; in test [6], 55.8 µM (active). For the same compound, the compound was classed as inactive in [3], in [11], in test [13] and in test [16].
In the case of `COCC(=O)N(c1c(C)cccc1C)C(C)C(=O)OC` (stereo unspecified), the Potency entry in test [1], in test [2], in test [4], in test [6], in [7] and in test [8] was “inactive” each time. For the same compound, the Potency result in [10], in [12], in [19], in test [14], in test [15] and in test [17] was “inactive” each time. The call in test [3], in test [9], in test [11], in test [13], in [20] and in test [16] was inactive.
